Test results taken from PubChem BioAssay.
The source made the active and inactive calls. Unless noted, no rule for the calls is given here.

Legend:
[1] = resazurin metabolic signal in HepG2 cells – cell-based, resazurin fluorescence, 24 h, PK04 Diversity Set, profiling panel (AID 1172); details: HepG2 viability, higher = more signal; also: test concentration not given here
[2] = budding yeast growth changes without added modifier – OD600, strain BY4716, 24 h, basal condition, primary screen (AID 1173); details: S. cerevisiae BY4716 growth, OD600, 24 h; higher = more signal, called active from +8 up or from −8 down
[3] = viability profiling in MM1S myeloma cells – cell-based, resazurin fluorescence, basal, 24 h, PK04 Diversity Set, profiling panel (AID 1174); details: higher = more signal, called active from +8 up or from −8 down;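 also: MM1S multiple myeloma cell line; test concentration not given here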
[4] = target: Dihydroorotate dehydrogenase (quinone), mitochondrial (Plasmodium falciparum (isolate 3D7)) (UniProt Q08210); assay: inhibition of P. falciparum DHODH – biochemical, C-terminal His tag, absorbance 600 nm, primary screen (AID 1175); details: PfDHODH enzyme, DCIP absorbance 600 nm; higher = more signal, called active from +8 up or from −8 down;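 also: recombinant parasite enzyme with a five histidine tag at its C terminus; test concentration not given here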
[5] = inhibition of PAO1 biofilm formation – strain PAO1, LB-PBS medium, absorbance 600 nm, primary screen (AID 1176); also: test concentration not given here; details: P. aeruginosa PAO1 growth/biofilm, A600, 12 h; higher = more signal
[6] = growth modulation of vineyard yeast isolate – strain RM11-1a, OD600, basal, 24 h, primary screen (AID 1177);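 also: cultures grown under basal conditions with no added stressor; test concentration not given here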; details: S. cerevisiae RM11-1a growth, OD600, 24 h; higher = more signal, called active from +8 up or from −8 down
[7] = growth of efflux-deficient E. coli DRC39 – strain DRC39, OD650, 24 h, E. coli filamentation inducers, primary screen (AID 1178);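 also: growth measured as culture turbidity by optical density at 650 nm; test concentration not given here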; details: E. coli DRC39 acrAB, higher = more signal, called active from +8 up or from −8 down
[8] = growth of efflux-deficient E. coli DRC39 – strain DRC39, OD650, 48 h, E. coli filamentation inducers, primary screen (AID 1179);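 also: screen aims at cell division blockers that make cells filament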; details: E. coli DRC39 delta-acrAB growth, higher = more signal, called active from +8 up or from −8 down
[9] = viability profiling in RPMI8226 myeloma cells – cell-based, resazurin fluorescence, basal, 24 h, PK04 Diversity Set, profiling panel (AID 1180); details: higher = more signal;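 also: RPMI8826 multiple myeloma cell line at 5000 cells per well; test concentration not given here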
[10] = target: E3 ubiquitin-protein ligase XIAP (Homo sapiens) (UniProt P98170); assay: small molecules binding XIAP protein – biophysical, small-molecule microarray, fluorescence 635 nm, primary screen (AID 1181); details: higher = more signal;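 also: score merges 667 nm emission and signal to noise over triplicate slides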
E3 ubiquitin-protein ligase XIAP (Homo sapiens), sequence (P98170 whole entry, looked up): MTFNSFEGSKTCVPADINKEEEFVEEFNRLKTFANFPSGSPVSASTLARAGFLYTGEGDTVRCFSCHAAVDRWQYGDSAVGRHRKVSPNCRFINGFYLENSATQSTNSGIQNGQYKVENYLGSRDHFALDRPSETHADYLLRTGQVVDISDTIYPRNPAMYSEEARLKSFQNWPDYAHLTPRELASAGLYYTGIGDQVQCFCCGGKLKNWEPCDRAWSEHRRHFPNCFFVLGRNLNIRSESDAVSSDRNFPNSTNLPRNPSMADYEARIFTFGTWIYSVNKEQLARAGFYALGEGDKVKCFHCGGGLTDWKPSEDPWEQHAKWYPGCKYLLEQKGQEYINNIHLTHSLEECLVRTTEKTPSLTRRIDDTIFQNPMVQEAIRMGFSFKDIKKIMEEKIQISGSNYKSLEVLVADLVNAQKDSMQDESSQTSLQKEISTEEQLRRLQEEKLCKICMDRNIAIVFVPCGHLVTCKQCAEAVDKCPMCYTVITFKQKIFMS

Dihydroorotate dehydrogenase (quinone), mitochondrial (Plasmodium falciparum (isolate 3D7)), sequence (Q08210 whole entry, looked up): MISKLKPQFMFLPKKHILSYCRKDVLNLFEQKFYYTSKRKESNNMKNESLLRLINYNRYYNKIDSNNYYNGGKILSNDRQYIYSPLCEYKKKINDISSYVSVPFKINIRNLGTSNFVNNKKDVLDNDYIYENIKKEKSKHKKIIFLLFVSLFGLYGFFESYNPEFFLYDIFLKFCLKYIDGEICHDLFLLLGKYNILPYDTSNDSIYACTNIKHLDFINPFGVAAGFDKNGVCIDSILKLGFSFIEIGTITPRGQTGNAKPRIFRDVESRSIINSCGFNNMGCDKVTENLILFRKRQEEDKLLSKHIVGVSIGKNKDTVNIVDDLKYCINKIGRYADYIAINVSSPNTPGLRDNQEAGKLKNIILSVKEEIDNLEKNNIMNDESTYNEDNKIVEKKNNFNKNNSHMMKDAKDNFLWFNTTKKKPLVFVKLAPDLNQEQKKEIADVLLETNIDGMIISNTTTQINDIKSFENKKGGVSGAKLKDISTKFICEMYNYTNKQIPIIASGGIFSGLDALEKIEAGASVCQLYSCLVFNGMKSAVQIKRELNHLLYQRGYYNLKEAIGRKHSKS

| Compound | z-score [1] | z-score [2] | z-score [3] | composite z-score [4] | z-score [5] | z-score [6] | z-score [7] | z-score [8] | z-score [9] | composite z-score [10] |
| --- | --- | --- | --- | --- | --- | --- | --- | --- | --- | --- |
| CC(C)(C)N1C(=O)[C@H]2[C@H]3[C@H](O)[C@H](O)CC(=NNC(=O)OCc4ccccc4)[C@@H]3CC[C@H]2C1=O | -0.169 | 0.216 (inactive) | -0.484 (inactive) | -0.111 (inactive) | -0.413 (inactive) | -0.168 (inactive) | 0.223 (inactive) | 0.342 (inactive) | -0.376 | -0.102 |
| CCCNC(=O)OC[C@H]1O[C@H](CCON=C[C@@H](C)[C@H](OCc2ccccc2)C(C)C)C=C[C@@H]1Oc1ccc(OC)cc1 | -0.208 | -0.682 (inactive) | -2.5 (inactive) | -1.78 (inactive) | -0.242 (inactive) | -2.27 (inactive) | 0.0465 (inactive) | 0.428 (inactive) | -0.58 | -0.357 |
| COC(=O)CC=C1c2ccccc2[C@H](OC)[C@H]1C | -0.71 | 0.338 (inactive) | -0.788 (inactive) | 0.582 (inactive) | -0.245 (inactive) | -0.138 (inactive) | 0.216 (inactive) | 0.403 (inactive) | -0.49 | 0.419 |
| COC(=O)CC=C[C@@H](C)[C@@H](C=NOC(C)CN1CCCCc2nc(C)c(C)cc21)NS(=O)(=O)c1ccc(C)cc1 (stereo not given in full) | -0.194 | 0.434 (inactive) | -0.71 (inactive) | -0.069 (inactive) | 0.0525 (inactive) | -0.472 (inactive) | 0.424 (inactive) | 0.607 (inactive) | 0.0077 | -0.244 |
| CCOC(=O)[C@H](Cc1ccccc1)NC(=O)CCC1CC(OC(=O)NCCc2ccc(F)cc2)CC2(CCCC(COC(=O)NCc3cccc(C(F)(F)F)c3)O2)O1 (stereo not given in full) | 0.134 | -0.0427 (inactive) | 0.853 (inactive) | -0.276 (inactive) | 0.544 (inactive) | 0.322 (inactive) | 0.141 (inactive) | 0.0159 (inactive) | 0.864 | -0.102 |
| CCOC(=O)[C@H](Cc1ccccc1)NC(=O)CCC1CC(OC(=O)NCc2ccc3c(c2)OCO3)CC2(CCCC(COC(=O)NCCCN3CCCC3=O)O2)O1 (stereo not given in full) | 0.557 | -0.547 (inactive) | 0.913 (inactive) | -0.59 (inactive) | -0.801 (inactive) | -0.012 (inactive) | -0.131 (inactive) | 0.186 (inactive) | 1.36 | -0.124 |
| CO[C@H]1COC(=O)CC=C[C@@H](C)COC(=O)[C@H]2CCCN2C(=O)CC=C[C@H]1C | -0.3 | -0.872 (inactive) | -0.0093 (inactive) | 0.119 (inactive) | 0.246 (inactive) | 0.473 (inactive) | 1.14 (inactive) | 0.745 (inactive) | -0.258 | 0.0595 |
| COC(=O)[C@@H]1CC[C@H](C)[C@@H](c2ccc(Br)cc2)N1C[C@H](O)CN=[N+]=[N-] | -0.413 | -6.28 (inactive) | -0.666 (inactive) | 0.294 (inactive) | 1.09 (inactive) | 0.347 (inactive) | -0.78 (inactive) | -1.18 (inactive) | 0.385 | -0.122 |
| CCO[C@H](c1cc(OC)cc([N+](=O)[O-])c1OC)[C@H](C)[C@@H](OC)[C@H](C)C=CCC(=O)OC | -0.467 | -0.435 (inactive) | 0.149 (inactive) | 0.189 (inactive) | -0.303 (inactive) | -0.147 (inactive) | -0.508 (inactive) | -0.17 (inactive) | 0.0951 | 0.1 |
| C[C@@H]1CC[C@H]2C(=O)O[C@@H](CN=[N+]=[N-])CN2[C@H]1c1ccc(Br)cc1 | -0.607 | -3.55 (inactive) | -0.74 (inactive) | 5.24 (inactive) | -0.446 (inactive) | 4.32 (inactive) | 0.31 (inactive) | -1.66 (inactive) | -4.06 | -0.0421 |
| CCN1C(=O)[C@H]2[C@H]3[C@H](O)[C@H](O)CC(=NO[C@@H]4O[C@H](COC(C)=O)[C@@H](OC(C)=O)[C@H](OC(C)=O)[C@H]4OC(C)=O)[C@@H]3CC[C@H]2C1=O | -1.15 | 0.902 (inactive) | -0.974 (inactive) | -0.0673 (inactive) | -0.136 (inactive) | 0.164 (inactive) | 1.22 (inactive) | 1.44 (inactive) | -1.03 | 1.92 |
| CCOC(=O)CCN1C(=O)[C@H]2[C@H]3[C@H](O)[C@H](O)CC(=NNC(=O)OCc4ccc(OC)cc4)[C@H]3CC[C@H]2C1=O | 0.0785 | -3 (inactive) | -0.451 (inactive) | 0.0913 (inactive) | 1.07 (inactive) | -0.595 (inactive) | -0.653 (inactive) | -0.652 (inactive) | -0.244 | 0.12 |
| O=C1[C@H]2[C@H]3[C@H](O)[C@H](O)CC(=NO[C@@H]4O[C@H](CO)[C@@H](O)[C@H](O)[C@H]4O)[C@H]3CC[C@H]2C(=O)N1C[C@@H]1CCCO1 | 0.724 | 0.628 (inactive) | -1.45 (inactive) | -0.595 (inactive) | -0.355 (inactive) | 0.855 (inactive) | 0.42 (inactive) | 0.595 (inactive) | -0.39 | 0.127 |
| CC(C)=CCCC(C)=CCON=C1C[C@@H](O)[C@@H](O)[C@@H]2[C@@H]3C(=O)N(Cc4ccc5c(c4)OCO5)C(=O)[C@@H]3CC[C@@H]12 | 0.542 | -0.872 (inactive) | 0.411 (inactive) | -0.396 (inactive) | -0.437 (inactive) | 0.268 (inactive) | 0.499 (inactive) | -0.588 (inactive) | 0.354 | -0.17 |
| COC(=O)[C@H](C)NC(=O)CCC1CC(OC(=O)NCc2cccc3ccccc23)CC2(CCCC(COC(=O)NCc3ccccc3)O2)O1 (stereo not given in full) | 2.27 | -0.79 (inactive) | 1.18 (inactive) | 0.0095 (inactive) | -0.376 (inactive) | 0.136 (inactive) | -0.221 (inactive) | 0.324 (inactive) | 1.42 | -0.123 |
| C=CC[C@@H]1C=C[C@H](ON=CC[C@@H]2C=C[C@H](OC(C)=O)[C@@H](COC(C)=O)O2)[C@@H](CO)O1 | 0.083 | 0.365 (inactive) | -1.23 (inactive) | -0.84 (inactive) | -0.242 (inactive) | 0.879 (inactive) | 0.879 (inactive) | 0.984 (inactive) | -0.687 | -0.158 |
| COc1ccc(COC(=O)NN=C2C[C@@H](O)[C@@H](O)[C@@H]3[C@@H]4C(=O)N(C(C)(C)C)C(=O)[C@@H]4CC[C@@H]23)cc1 | -0.216 | -0.719 (inactive) | -0.181 (inactive) | -0.761 (inactive) | -0.225 (inactive) | -1.06 (inactive) | 0.237 (inactive) | 0.255 (inactive) | 0.156 | -0.252 |
| CC(=O)OC[C@H]1O[C@H](CC=NO[C@@H](C)c2cn([C@H](CO)Cc3ccccc3)nn2)C=C[C@@H]1OC(C)=O | -0.462 | -0.305 (inactive) | 0.0157 (inactive) | -2.87 (inactive) | -0.88 (inactive) | -0.793 (inactive) | -0.645 (inactive) | -1.36 (inactive) | 0.205 | -0.434 |
| CC(=O)OC[C@H]1O[C@@H](ON=C(C)CCN2CCCCc3nc(C)c(C)cc32)[C@H](OC(C)=O)[C@@H](OC(C)=O)[C@@H]1OC(C)=O | -0.077 | -0.436 (inactive) | 0.382 (inactive) | -2.52 (inactive) | -0.679 (inactive) | -1.15 (inactive) | -1.24 (inactive) | -0.816 (inactive) | -0.0356 | 0.0899 |
| COC(=O)[C@H](C)NC(=O)CCC1CC(OC(=O)NCc2cccc3ccccc23)CC2(CCCC(COC(=O)NCCCN3CCCC3=O)O2)O1 (stereo not given in full) | 0.607 | -0.0554 (inactive) | 0.478 (inactive) | -0.104 (inactive) | 0.286 (inactive) | 0.0627 (inactive) | 0.992 (inactive) | -1.34 (inactive) | -0.0303 | -0.273 |
| CCN1C(=O)[C@H]2[C@H]3[C@H](O)[C@H](O)CC(=NNC(=O)OCc4ccccc4)[C@@H]3CC[C@H]2C1=O | -0.501 | 0.226 (inactive) | -0.453 (inactive) | -0.283 (inactive) | -0.814 (inactive) | -0.338 (inactive) | 0.313 (inactive) | 0.0507 (inactive) | -0.747 | -0.0476 |
| COc1ccc(-c2cnnc(CCCn3ccnc3-c3ccccc3)n2)cc1 | -1.18 | -0.72 (inactive) | -0.891 (inactive) | 0.552 (inactive) | 1.17 (inactive) | -0.252 (inactive) | -0.867 (inactive) | -0.634 (inactive) | -1.38 | -0.0143 |
| CCN1C(=O)[C@H]2[C@@H]3C(=CC[C@H]2C1=O)C(=O)[C@H]1O[C@H]1[C@H]3O | -1.22 | -1.12 (inactive) | -5.38 (inactive) | -0.0207 (inactive) | -0.978 (inactive) | -0.628 (inactive) | -0.615 (inactive) | -0.788 (inactive) | -2.17 | 0.334 |
| CC(CCN1CCCc2nc(C)c(C)cc21)=NOC[C@@H](O)COCc1ccco1 | 0.365 | 0.657 (inactive) | 0.107 (inactive) | -0.697 (inactive) | 1.24 (inactive) | -0.349 (inactive) | 0.557 (inactive) | 0.948 (inactive) | 0.592 | 2.53 |
| O=C1C[C@@H](O)[C@@H](O)[C@@H]2[C@@H]3C(=O)N(c4ccc(F)cc4F)C(=O)[C@@H]3CC[C@H]12 | -0.635 | 0.021 (inactive) | -0.175 (inactive) | -0.0528 (inactive) | 0.471 (inactive) | -0.304 (inactive) | -0.297 (inactive) | -1.31 (inactive) | -0.413 | -0.214 |
| CCOC(=O)[C@H](CC(C)C)NC(=O)CCC1CC(OC(=O)NCc2ccc3c(c2)OCO3)CC2(CCCC(COC(=O)NCCc3ccc(Cl)cc3)O2)O1 (stereo not given in full) | 0.538 | -0.723 (inactive) | 0.984 (inactive) | -0.704 (inactive) | -0.151 (inactive) | -0.166 (inactive) | 0.337 (inactive) | -0.294 (inactive) | 1.13 | -0.157 |
